Experimental data published in the supplement of paper PMC10849652.
Of roughly 8,800 targets only a part is listed; those with a hit were picked by preference. About 0.5% of all pairs of compound and target were hits.

Assays:
Assay in all cases: log2 fold change, soluble protein after heating vs DMSO (PISA); higher = thermal stabilisation; K562 lysate, 10 uM; active = over 0.2 and 3.5 SD of the protein, either way, in both replicates (recomputed)
[1] = compound: CN1CC[C@H](c2c(O)cc(O)c3c(=O)cc(-c4ccccc4Cl)oc23)[C@H](O)C1 [alvocidib]
Procedure, shortened: (§1)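 Quantification was by TMTpro 16plex LC-MS/MS with equalised channel sums, applied to the supernatant after 21,000xg for 90 min. Samples were crude K562 extract at 1 mg/mL protein in PBS pH 7.4 with 1 mM MgCl2, treated with 10 μM compound for 30 min, heated for 3 min across 48°C-58°C, pooled and brought to 0.5% NP-40 at 4°C. Values are log-two fold changes in thermal stability relative to solvent controls, from duplicates.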

[2] = compound: CN1CCc2c(c3ccccc3n2Cc2ccc(C(=O)NO)cc2)C1 [Tubastatin A]
Procedure, shortened: as §1

[3] = compound: CNC(=O)C1=CC=CC=C1NC2=NC(=NC=C2Cl)NC3=C(C=C(C=C3)N4CCOCC4)OC
Procedure, shortened: as §1

[4] = compound: CNC(=O)c1ccc(Nc2ncc(C(F)(F)F)c(NCc3nccnc3N(C)S(C)(=O)=O)n2)cc1 [defactinib]
Procedure, shortened: as §1

[5] = compound: CNc1nc(-c2ccc3c(N)n[nH]c3c2)cc(N2C[C@@H](C(=O)NC3CCCCC3)CC[C@H]2C)n1
Procedure, shortened: as §1

[6] = compound: COC(=O)N[C@@H](C)CNc1nccc(-c2cn(C(C)C)nc2-c2cc(Cl)cc(NS(C)(=O)=O)c2F)n1 [encorafenib]
Procedure, shortened: as §1

[7] = compound: COC(=O)[C@H](CCSC)NC(=O)C1=C(C=C(C=C1)NC[C@H](CS)N)C2=CC=CC=C2
Procedure, shortened: as §1

[8] = compound: COc1cc(Nc2ncc3c(n2)-c2ccc(Cl)cc2C(c2c(F)cccc2OC)=NC3)ccc1C(=O)O [alisertib]
Procedure, shortened: as §1

[9] = compound: COc1cc2nc(-c3cc(F)ccc3O)nc(N[C@@H]3CNC[C@H]3C(C)(C)O)c2cc1OC
Procedure, shortened: as §1

[10] = compound: COc1cc2ncnc(Nc3ccc(F)c(Cl)c3)c2cc1OCCCN1CCOCC1 [gefitinib]
Procedure, shortened: as §1

Measured: log2 fold change

NPTN (UniProt Q9Y639)
UniProt Q9Y639, sequence (Q9Y639 whole entry, looked up): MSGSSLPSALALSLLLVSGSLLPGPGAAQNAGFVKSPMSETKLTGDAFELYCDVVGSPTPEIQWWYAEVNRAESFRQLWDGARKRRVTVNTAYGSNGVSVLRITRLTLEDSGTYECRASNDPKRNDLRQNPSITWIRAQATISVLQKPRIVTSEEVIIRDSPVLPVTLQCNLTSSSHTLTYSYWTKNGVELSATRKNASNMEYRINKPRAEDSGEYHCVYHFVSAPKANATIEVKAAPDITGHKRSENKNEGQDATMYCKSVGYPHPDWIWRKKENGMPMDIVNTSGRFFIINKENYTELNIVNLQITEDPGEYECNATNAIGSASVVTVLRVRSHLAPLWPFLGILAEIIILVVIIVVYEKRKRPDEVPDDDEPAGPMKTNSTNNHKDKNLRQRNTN
inactive: [1] -0.023 | [2] -0.01 | [3] 0 | [4] -0.185 | [5] 0.03 | [6] -0.023 | [7] 0.015 | [8] 0.011 | [9] 0.042 | [10] 0.024

PANK1 (UniProt Q8TE04)
inactive: [1] 0.002 | [2] 0.025 | [3] 0.051 | [4] -0.082 | [5] -0.076 | [6] 0.312 | [7] 0.173 | [8] 0.001 | [9] -0.096 | [10] 0.072

OTUD7B (UniProt Q6GQQ9)
UniProt Q6GQQ9, sequence (Q6GQQ9 whole entry, looked up): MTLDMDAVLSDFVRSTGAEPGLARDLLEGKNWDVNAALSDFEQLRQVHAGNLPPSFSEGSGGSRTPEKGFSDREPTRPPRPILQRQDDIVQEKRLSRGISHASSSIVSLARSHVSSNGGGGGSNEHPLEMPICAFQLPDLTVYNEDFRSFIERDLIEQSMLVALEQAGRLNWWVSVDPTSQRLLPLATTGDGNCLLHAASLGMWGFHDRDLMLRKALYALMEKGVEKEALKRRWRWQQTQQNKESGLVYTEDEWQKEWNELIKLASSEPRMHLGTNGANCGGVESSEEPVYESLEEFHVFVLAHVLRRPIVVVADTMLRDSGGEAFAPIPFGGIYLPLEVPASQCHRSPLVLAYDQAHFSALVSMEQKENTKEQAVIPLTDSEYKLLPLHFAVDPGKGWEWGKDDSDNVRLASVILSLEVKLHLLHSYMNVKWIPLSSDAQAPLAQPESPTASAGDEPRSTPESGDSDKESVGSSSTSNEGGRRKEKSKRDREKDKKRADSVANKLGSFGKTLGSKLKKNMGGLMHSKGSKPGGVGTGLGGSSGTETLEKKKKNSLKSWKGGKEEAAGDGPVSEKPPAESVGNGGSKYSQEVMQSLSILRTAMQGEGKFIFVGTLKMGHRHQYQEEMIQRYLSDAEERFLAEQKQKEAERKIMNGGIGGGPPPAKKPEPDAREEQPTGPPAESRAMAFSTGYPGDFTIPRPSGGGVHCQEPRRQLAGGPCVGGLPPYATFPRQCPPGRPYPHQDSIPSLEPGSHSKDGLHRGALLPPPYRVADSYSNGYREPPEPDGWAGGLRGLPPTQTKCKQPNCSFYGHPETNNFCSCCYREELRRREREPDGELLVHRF
inactive: [1] -0.052 | [2] -0.099 | [3] 0.005 | [4] 0.022 | [5] -0.011 | [6] 0.042 | [7] 0.049 | [8] -0.006 | [9] -0.031 | [10] 0.062

NAA38 isoform 2 (UniProt Q9BRA0)
UniProt Q9BRA0, sequence (Q9BRA0 whole entry, looked up): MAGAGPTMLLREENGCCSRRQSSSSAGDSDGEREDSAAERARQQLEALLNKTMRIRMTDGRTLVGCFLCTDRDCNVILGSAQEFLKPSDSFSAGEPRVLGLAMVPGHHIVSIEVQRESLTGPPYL
inactive: [1] -0.143 | [2] -0.005 | [3] 0.01 | [4] 0.013 | [5] 0.03 | [6] -0.022 | [7] 0.001 | [8] 0.05 | [9] 0.022 | [10] -0.017

NUP133 (UniProt Q8WUM0)
inactive: [1] -0.08 | [2] -0.111 | [3] -0.007 | [4] 0.035 | [5] -0.028 | [6] 0.039 | [7] 0.002 | [8] -0.009 | [9] 0.011 | [10] -0.003

NUP98 (UniProt P52948)
UniProt P52948, sequence (P52948 whole entry, looked up): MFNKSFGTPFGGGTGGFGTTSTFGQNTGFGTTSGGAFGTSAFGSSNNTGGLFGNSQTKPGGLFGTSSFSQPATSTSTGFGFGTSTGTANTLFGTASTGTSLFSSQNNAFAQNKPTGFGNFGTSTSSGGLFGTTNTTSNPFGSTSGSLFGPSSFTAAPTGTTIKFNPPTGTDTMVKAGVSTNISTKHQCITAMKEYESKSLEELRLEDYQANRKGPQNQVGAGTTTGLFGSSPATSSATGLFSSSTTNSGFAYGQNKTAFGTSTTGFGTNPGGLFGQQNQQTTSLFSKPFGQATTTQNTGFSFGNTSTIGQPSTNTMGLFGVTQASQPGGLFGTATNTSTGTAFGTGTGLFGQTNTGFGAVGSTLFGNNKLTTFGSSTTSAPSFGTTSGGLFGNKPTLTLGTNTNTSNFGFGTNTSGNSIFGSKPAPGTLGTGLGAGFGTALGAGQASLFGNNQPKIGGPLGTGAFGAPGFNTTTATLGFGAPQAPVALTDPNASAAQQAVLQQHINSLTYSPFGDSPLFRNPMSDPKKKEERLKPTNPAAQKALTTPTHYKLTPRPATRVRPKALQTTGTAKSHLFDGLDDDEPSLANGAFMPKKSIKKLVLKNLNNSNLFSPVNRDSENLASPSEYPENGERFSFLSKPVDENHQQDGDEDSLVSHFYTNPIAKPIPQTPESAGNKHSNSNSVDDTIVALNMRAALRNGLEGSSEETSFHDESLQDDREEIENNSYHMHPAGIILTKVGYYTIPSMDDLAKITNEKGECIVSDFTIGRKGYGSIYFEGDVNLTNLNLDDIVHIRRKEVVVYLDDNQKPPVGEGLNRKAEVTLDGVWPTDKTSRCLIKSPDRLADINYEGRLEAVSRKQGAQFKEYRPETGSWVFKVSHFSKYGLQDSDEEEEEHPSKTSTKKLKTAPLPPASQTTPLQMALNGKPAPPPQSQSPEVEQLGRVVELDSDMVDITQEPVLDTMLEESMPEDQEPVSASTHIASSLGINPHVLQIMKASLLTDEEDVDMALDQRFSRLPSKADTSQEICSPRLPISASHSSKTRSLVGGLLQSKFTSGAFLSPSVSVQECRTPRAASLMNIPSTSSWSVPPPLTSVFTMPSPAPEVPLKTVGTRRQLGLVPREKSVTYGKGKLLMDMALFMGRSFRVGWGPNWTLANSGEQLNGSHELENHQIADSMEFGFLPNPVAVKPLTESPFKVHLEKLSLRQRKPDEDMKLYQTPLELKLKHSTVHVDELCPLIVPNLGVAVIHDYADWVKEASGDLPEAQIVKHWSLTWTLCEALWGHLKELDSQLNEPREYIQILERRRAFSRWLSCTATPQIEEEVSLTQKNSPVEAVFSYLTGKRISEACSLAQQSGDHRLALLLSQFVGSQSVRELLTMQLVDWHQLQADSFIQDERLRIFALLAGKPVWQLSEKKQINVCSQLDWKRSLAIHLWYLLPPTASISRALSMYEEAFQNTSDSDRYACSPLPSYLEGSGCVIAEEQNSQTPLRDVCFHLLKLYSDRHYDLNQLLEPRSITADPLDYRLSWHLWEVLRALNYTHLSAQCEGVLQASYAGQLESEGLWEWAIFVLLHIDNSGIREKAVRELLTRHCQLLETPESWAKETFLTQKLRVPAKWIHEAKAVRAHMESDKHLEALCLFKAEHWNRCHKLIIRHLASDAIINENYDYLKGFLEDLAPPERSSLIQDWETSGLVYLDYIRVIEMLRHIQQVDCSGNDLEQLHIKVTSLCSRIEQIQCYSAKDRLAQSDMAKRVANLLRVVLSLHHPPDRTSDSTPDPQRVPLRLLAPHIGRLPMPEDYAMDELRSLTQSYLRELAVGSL
inactive: [1] -0.019 | [2] -0.117 | [3] 0.029 | [4] 0.031 | [5] 0.047 | [6] 0.064 | [7] -0.04 | [8] 0.01 | [9] 0.017 | [10] 0.011

NSL1 (UniProt Q96IY1)
UniProt Q96IY1, sequence (Q96IY1 whole entry, looked up): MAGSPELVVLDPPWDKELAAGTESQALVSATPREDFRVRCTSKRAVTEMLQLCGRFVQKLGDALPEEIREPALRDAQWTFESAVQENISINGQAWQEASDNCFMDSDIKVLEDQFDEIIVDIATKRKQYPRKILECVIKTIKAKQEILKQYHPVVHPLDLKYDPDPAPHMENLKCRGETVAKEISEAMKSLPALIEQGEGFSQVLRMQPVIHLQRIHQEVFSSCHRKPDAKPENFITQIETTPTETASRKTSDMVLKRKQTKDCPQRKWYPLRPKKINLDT
inactive: [1] -0.026 | [2] -0.084 | [3] 0.016 | [4] 0.034 | [5] -0.004 | [6] -0.055 | [7] 0.094 | [8] 0.019 | [9] -0.014 | [10] -0.004

MYOM1 (UniProt P52179)
inactive: [1] 0.039 | [2] -0.033 | [3] -0.092 | [4] 0.194 | [5] 0.139 | [6] 0.065 | [7] -0.011 | [8] 0.215 | [9] -0.06 | [10] 0.026

NUSAP1 (UniProt Q9BXS6)
UniProt Q9BXS6, sequence (Q9BXS6 whole entry, looked up): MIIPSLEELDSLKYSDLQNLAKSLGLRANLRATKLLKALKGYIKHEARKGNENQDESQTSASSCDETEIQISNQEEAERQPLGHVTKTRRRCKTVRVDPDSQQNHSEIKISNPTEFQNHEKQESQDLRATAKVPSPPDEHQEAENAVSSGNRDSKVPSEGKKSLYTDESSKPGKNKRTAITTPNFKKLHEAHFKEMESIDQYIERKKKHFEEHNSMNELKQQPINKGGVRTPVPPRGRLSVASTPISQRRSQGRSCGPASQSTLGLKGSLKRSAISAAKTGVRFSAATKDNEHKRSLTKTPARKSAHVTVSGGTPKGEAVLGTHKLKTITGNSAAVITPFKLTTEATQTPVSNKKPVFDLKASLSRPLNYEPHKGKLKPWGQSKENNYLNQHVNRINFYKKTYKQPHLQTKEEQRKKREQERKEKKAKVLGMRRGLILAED
inactive: [1] -0.17 | [2] 0.029 | [3] -0.02 | [4] 0.027 | [5] 0.07 | [6] 0.012 | [7] -0.028 | [8] 0.01 | [9] -0.002 | [10] -0.012

NCAPD2 (UniProt Q15021)
inactive: [1] 0.007 | [2] -0.119 | [3] 0.013 | [4] 0.002 | [5] -0.018 | [6] 0.013 | [7] 0.076 | [8] 0.004 | [9] -0.005 | [10] -0.016

NFATC1 (UniProt O95644)
inactive: [1] -0.024 | [2] -0.138 | [3] 0.124 | [4] -0.012 | [5] -0.031 | [6] -0.071 | [7] 0.048 | [8] -0.025 | [9] 0.001 | [10] 0.027

MTA3 (UniProt Q9BTC8)
inactive: [1] -0.016 | [2] -0.013 | [3] 0.019 | [4] 0.044 | [5] -0.043 | [6] 0.041 | [7] 0.091 | [8] 0.077 | [9] 0.025 | [10] -0.059

OSBP2 (UniProt Q969R2)
inactive: [1] -0.211 | [2] 0.047 | [3] -0.102 | [4] 0.011 | [5] -0.032 | [6] 0.04 | [7] -0.1 | [8] 0.052 | [9] -0.033 | [10] 0.011

PAGE2B (UniProt Q5JRK9)
UniProt Q5JRK9, sequence (Q5JRK9 whole entry, looked up): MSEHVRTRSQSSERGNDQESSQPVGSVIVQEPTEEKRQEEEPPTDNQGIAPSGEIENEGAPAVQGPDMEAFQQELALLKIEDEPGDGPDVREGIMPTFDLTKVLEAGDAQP
inactive: [1] 0.059 | [2] 0.175 | [3] 0.097 | [4] 0.253 | [5] 0.072 | [6] 0.089 | [7] -0.001 | [8] 0.053 | [9] -0.091 | [10] -0.051

NMT1 (UniProt P30419)
UniProt P30419, sequence (P30419 whole entry, looked up): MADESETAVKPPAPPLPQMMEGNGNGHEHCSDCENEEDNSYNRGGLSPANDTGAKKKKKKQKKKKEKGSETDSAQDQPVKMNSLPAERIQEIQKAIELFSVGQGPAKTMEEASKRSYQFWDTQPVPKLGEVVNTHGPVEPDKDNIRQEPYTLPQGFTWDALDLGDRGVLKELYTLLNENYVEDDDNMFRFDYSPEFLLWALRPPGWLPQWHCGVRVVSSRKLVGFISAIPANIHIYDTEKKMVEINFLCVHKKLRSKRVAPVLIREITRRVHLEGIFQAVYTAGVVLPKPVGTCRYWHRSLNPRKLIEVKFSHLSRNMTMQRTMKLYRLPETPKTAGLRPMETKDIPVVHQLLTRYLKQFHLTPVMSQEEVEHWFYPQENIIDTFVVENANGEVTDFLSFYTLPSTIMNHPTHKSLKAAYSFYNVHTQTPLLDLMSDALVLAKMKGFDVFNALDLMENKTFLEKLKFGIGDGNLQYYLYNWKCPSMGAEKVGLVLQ
inactive: [1] 0.021 | [2] 0.001 | [3] 0.001 | [4] 0.031 | [5] 0.011 | [6] -0.001 | [7] 0.087 | [8] -0.005 | [9] 0.007 | [10] -0.006
